Experimental data reported in PubChem BioAssay AID652054 (National Center for Advancing Translational Sciences (NCATS), 2013).
Values joined by “and” are separate entries in the source; they are usually repeats but may differ in a detail not shown here. Identical values can stand only once. The whole screen tested about 360,000 compounds, of which about 9,100 (2.5%) were called active. Another 4% or so got no clear call; they are omitted. Only a selection was taken, and actives are over-represented in it overall. A number with no mark means an inactive call. Rule as the data show it: active = max response below about -50%; inconclusive = no clear call, values can overlap the other calls; inactive = above that.
% is scaled to controls: 0 for no effect and ±100 for the full control effect.

What follows are compounds tested against D(3) dopamine receptor (Homo sapiens) (UniProt P35462) (assay: qHTS of D3 Dopamine Receptor Antagonist: qHTS). Details: D3R cells, DiscoveRx beta-arrestin luminescence, antagonist mode; active compounds read low.
D(3) dopamine receptor (Homo sapiens), sequence (P35462 whole entry, looked up): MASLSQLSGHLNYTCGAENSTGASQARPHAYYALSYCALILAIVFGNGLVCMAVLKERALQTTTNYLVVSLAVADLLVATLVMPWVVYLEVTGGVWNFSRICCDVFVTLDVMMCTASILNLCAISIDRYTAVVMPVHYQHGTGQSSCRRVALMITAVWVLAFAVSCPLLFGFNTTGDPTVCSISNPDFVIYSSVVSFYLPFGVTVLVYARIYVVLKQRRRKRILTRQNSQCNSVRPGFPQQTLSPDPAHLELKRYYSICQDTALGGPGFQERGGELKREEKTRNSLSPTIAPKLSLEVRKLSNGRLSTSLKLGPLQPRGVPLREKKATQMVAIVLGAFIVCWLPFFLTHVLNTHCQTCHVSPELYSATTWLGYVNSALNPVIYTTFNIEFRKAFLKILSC
Summary of the method: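 Cells plated overnight at 1500 cells/well, then exposed to library compounds with dopamine controls for 90 minutes at 37 degrees C. DiscoveRx reagent added for 30–60 minutes at room temperature; luminescence read, quantitative HTS format.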
Work on Cc1c(C(=O)NC(C)C2CC3CCC2C3)cccc1[N+](=O)[O-] (stereo not given) yielded a max response, negative = inhibition of 10.2%. Cn1cnc(S(=O)(=O)N2C[C@@H](O)COC[C@@H]3O[C@H](CC(=O)NC4CCC4)CC[C@H]32)c1 gave a max response, negative = inhibition of 17.2%. COC(=O)C1=C(C)NC2=C(C(=O)c3ccccc32)C1c1ccc(-c2ccc(C(=O)O)cc2)o1 (stereo not given) was tested, and the max response, negative = inhibition was -75.7% (active). Cc1cc(Cl)ccc1-c1nc(NCCN(C)C)nc2ccsc12 showed a max response, negative = inhibition of -28.3%. For CCc1nc2c(OCCOc3ccccc3)cccn2c1N(C=O)Cc1ccc(OC)cc1, the max response, negative = inhibition was 12.7%. In the case of CC(=NNC(=S)N1CCCCCC1)c1ccccn1, the max response, negative = inhibition is reported as 18.7%. For COc1ccc(NC(=O)CSc2nc(C)cs2)cc1, the max response, negative = inhibition was 5.34%. CC1=C/C(=N\OS(=O)(=O)c2ccccc2)C=CC1=O was tested, and the max response, negative = inhibition was -80.7% (active). With Cc1n[nH]c(=S)n1/N=C/c1ccc(Br)o1 the max response, negative = inhibition was -55% (active). Compound Cc1ccc(-c2nnc(CN3CCN(C)CC3)o2)cc1 has a max response, negative = inhibition of 0%. With COc1ccc(C(O)C(O)(C(=O)OC(C)C)c2ccc(C)cc2)cc1 (stereo not given) the max response, negative = inhibition was -17.4%. Work on N#CCCN(C(=S)Nc1ccc(Cl)c(Cl)c1)C1CCCCC1 yielded a max response, negative = inhibition of 2.54%. Work on NC(=O)c1ccc(NC(=O)COC(=O)c2ccc([N+](=O)[O-])cc2)cc1 yielded a max response, negative = inhibition of -15.1%. With COC(=O)[C@H]1[C@H]2C[C@H]3c4[nH]c5ccccc5c4CCN3C[C@@H]2CC[C@@H]1O the max response, negative = inhibition was -113% (active) and -60.5% (active). With Cc1cc(=O)[nH]c(SCC(N)=O)c1C#N the max response, negative = inhibition was -50.3% (active). Work on O=C1NC[C@H](Cc2ccc(O)cc2)N(C[C@H]2CCCN2C[C@H](Cc2ccccc2)N2C[C@H](Cc3ccccc3)N(CCc3ccccc3)C(=O)C2=O)C1=O yielded a max response, negative = inhibition of -27.9%. Work on CC1=C(C(=O)Nc2cccc(C(=O)NCC(C)c3ccccc3)c2)SCCO1 (stereo not given) yielded a max response, negative = inhibition of 104%. Cc1cccc(N2C(=O)CC(SC(N)=Nc3ccccc3)C2=O)c1 (stereo not given) gave a max response, negative = inhibition of -1.29%. For Cc1nc2c(OCc3ccc(Cl)cc3Cl)cccn2c1N(C)CC1CC1, the max response, negative = inhibition was -58.1% (active). Compound Nc1nc2c(ncn2[C@@H]2O[C@H](CNCc3ccc(OCCCN4CCOCC4)cc3)[C@@H](O)[C@H]2O)c(=O)[nH]1 has a max response, negative = inhibition of -3.82%. Cc1ccc(-c2nc3c(C)cc(Br)cn3c2Cc2ccccc2)cc1 was tested, and the max response, negative = inhibition was -0.352%. Compound CC1CCN(CCC(=O)Nc2ccccc2)CC1 has a max response, negative = inhibition of -0.851%. COc1ccc(OC)c(NC(=O)c2cc(-c3cc(F)ccc3OCC3CCCO3)n[nH]2)c1 (stereo not given) showed a max response, negative = inhibition of 8.86%. O=C(OCc1ccccc1)N1CCC2CC1c1cc(N3CCN(S(=O)(=O)c4cc(Cl)cc(Cl)c4)CC3)ccc12 (stereo not given) was tested, and the max response, negative = inhibition was -1.81%. CC(=O)Nc1cc(-c2ccc(N3CCN(C)CC3)cc2)cn2c(-c3cccc(C(=O)N(C)C)c3)cnc12 showed a max response, negative = inhibition of 9.1%. CC(C)NC(=O)C1(C)CCCCCN1C(=O)c1ccc(-c2ccccc2)cc1 (stereo not given) was tested, and the max response, negative = inhibition was 15.2%. For COc1cc(C)c(S(=O)(=O)N2CCOCC2)c(C)c1C, the max response, negative = inhibition was 0.216%. C[C@H](CO)N1C[C@H](C)[C@@H](CN(C)C(=O)C2CCCCC2)OCc2cnnn2CCCC1=O was tested, and the max response, negative = inhibition was -18.3%. COc1ccc(OC)c(NC(=O)c2sc3nc(C)cc(C)c3c2N)c1 was tested, and the max response, negative = inhibition was 22.5%. Compound Cc1ccc([C@H]2C[C@H](O)[C@@H](n3cc(COC(=O)c4ccccc4)nn3)CN2CC2CCCCC2)cc1 has a max response, negative = inhibition of 1.62%. For COc1ccc(-n2nnc3c(=O)n(CC(=O)N4CCC(Cc5ccccc5)CC4)cnc32)cc1, the max response, negative = inhibition was -29.9%. Work on Cc1nnc(NC(=O)c2ccc3nccnc3c2)s1 yielded a max response, negative = inhibition of -10.2%. With Cc1ccc(NC(=O)Cn2sc3ccccc3c2=O)cc1 the max response, negative = inhibition was -0.282%. For Brc1ccc(CN2CC[C@H]3C=CCc4cccc(c43)C2)cc1, the max response, negative = inhibition was -107% (active). For COC(=O)N(C)C[C@@H]1OCc2cnnn2CCCC(=O)N([C@@H](C)CO)C[C@@H]1C, the max response, negative = inhibition was -14.7%. For CC(C)(C)C1CCC(=O)N2CCC[C@]2(c2ccccc2)C1 (stereo not given in full), the max response, negative = inhibition was 0%. CC(C)C[C@H]1CNC(=S)N1C[C@H]1CCCN1C[C@H](Cc1ccc(O)cc1)N1C[C@H](Cc2ccc(O)cc2)N(CC2CCCCC2)C1=S was tested, and the max response, negative = inhibition was 4.99%. COc1ccc(C2OC(CCc3ccccc3)Cc3[nH]c(=S)[nH]c(=O)c32)cc1 (stereo not given) gave a max response, negative = inhibition of 0%. In the case of Cc1cc(=O)oc(C)c1C(=O)NCCN(C)Cc1ccccc1, the max response, negative = inhibition is reported as -76.1% (active). With COCC(C)NCc1cc(Br)ccc1OC (stereo not given) the max response, negative = inhibition was 13.9%. CC(=O)Nc1cccc(OCC(=O)/C=C2\N(C)c3ccccc3C2(C)C)c1 was tested, and the max response, negative = inhibition was 12.1%. For OC[C@@H]1CN(Cc2cccs2)C[C@H](n2cnc3c(Nc4ccccc4)ncnc32)O1, the max response, negative = inhibition was -4.85%. CCOC(=O)c1cc(-c2sc(NC(=O)c3ccccc3)nc2C)n(CCO)n1 was tested, and the max response, negative = inhibition was -12.9%. For COc1ccc(C[C@H]2CN3C(=NC[C@H]3C)N2CCNC(=O)CCC2CCCCC2)cc1, the max response, negative = inhibition was -71.7% (active). Cc1cc2cc3n(c2nn1)N=C(Cl)CC3 gave a max response, negative = inhibition of 10.6%. Compound O=S1(=O)CC(N2CCN(CCO)CC2)CN1C1CCCC1 (stereo not given) has a max response, negative = inhibition of 8.42%. Work on CC(C)C1CC2=C(C(=O)OC(C)(C)O2)C(c2ccc(F)cc2)O1 (stereo not given) yielded a max response, negative = inhibition of -3.03%. With Cc1ccc(S(=O)(=O)N(CCCN(C)C)Cc2ccc3c(c2)OCO3)cc1 the max response, negative = inhibition was -51.8% (active). CC1(Cc2ccccc2C#N)C(=O)Nc2ccc(-c3ccc4[nH]ccc4c3)cc21 (stereo not given) was tested, and the max response, negative = inhibition was -15.9%. With O=C(CCN1CCCCC1)Nc1ccc(F)c(F)c1 the max response, negative = inhibition was 15.9%. In the case of CCc1nc2c(OCCOc3ccccc3)cccn2c1N(C)C(=O)c1ccccc1F, the max response, negative = inhibition is reported as 14.9%. In the case of O=C(CO/N=C/c1ccccc1OC(F)F)NC1CCCC1, the max response, negative = inhibition is reported as 8.59%. Work on COc1ccc2nc(-c3ccccn3)ccc2c1 yielded a max response, negative = inhibition of -12.3%. COC(=O)CN1C(=O)C(O)=C(C(C)=O)C1c1ccc([N+](=O)[O-])cc1 (stereo not given) was tested, and the max response, negative = inhibition was -23.2%. O[C@@H]1C[C@H](c2ccccc2)N(Cc2cccs2)C[C@H]1n1cc(C2CC2)nn1 showed a max response, negative = inhibition of 2.45%.
